Test results taken from PubChem BioAssay AID1159580 (chemical genetic matrix, 2015).
Out of some 5,500 compounds screened, about 2,000 (36%) were called active. Roughly 18% stayed inconclusive and do not appear here. Rule as the data show it: active = normalized growth mostly below about 0.91 (no sharp cut-off); inconclusive = no clear call, values can overlap the other calls; inactive = mostly above about 0.92. This is one part of the list.

Assay: chemical genetic growth profiling, strain panel (AID 1159580);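 also: tested at 20 µM; growth read once vehicle control cultures reached saturation at 30 °C; 1 = growth at the plate median or of vehicle wells; lower values mean less growth of the strain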
Conditions: S. cerevisiae deletion strains, growth OD

Measured: normalized growth

CC(=O)Oc1cccc(C(=O)O)c1OC(C)=O
inactive: locus YAL013W, strain DEP1, active compounds read low 1.01 | locus YBR021W, strain FUR4, active compounds read low 0.987 | locus YBR229C, strain ROT2, active compounds read low 1 | locus YCL029C, strain bik1, active compounds read low 1 | locus YDL035C, strain GPR1, active compounds read low 1.03 | locus YDL074C, strain BRE1, active compounds read low 1.01 | locus YDL101C, strain DUN1, active compounds read low 1.01 | locus YDL134C, strain PPH21, active compounds read low 1.01 | locus YDL185W, strain tfp1, active compounds read low 1.02 | locus YDL192W, strain arf1, active compounds read low 1.02 | locus YDR101C, strain arx1, active compounds read low 0.985 | locus YDR162C, strain NBP2, active compounds read low 1.02 | locus YDR318W, strain mcm21, active compounds read low 1.01 | locus YDR388W, active compounds read low 1.01 | locus YDR502C, strain sam2, active compounds read low 1 | locus YEL061C, strain CIN8, active compounds read low 1.01 | locus YER110C, active compounds read low 1.02 | locus YER155C, strain BEM2, active compounds read low 1 | locus YER167W, strain BCK2, active compounds read low 1.01 | locus YGL078C, strain dbp3, active compounds read low 1.01 | locus YGL086W, strain mad1, active compounds read low 0.997 | locus YGL248W, strain PDE1, active compounds read low 1.01 | locus YGR078C, strain PAC10, active compounds read low 1.01 | locus YGR135W, strain pre9, active compounds read low 1.04 | locus YGR252W, strain gcn5, active compounds read low 1 | locus YHR030C, strain SLT2, active compounds read low 1.01 | locus YHR079C, strain IRE1 (second series), active compounds read low 1.01 | locus YHR094C, strain hxt1, active compounds read low 1.01 | locus YHR129C, strain ARP1, active compounds read low 1.01 | locus YHR200W, strain rpn10, active compounds read low 1.02 | locus YIL066C, strain RNR3, active compounds read low 1.01 | locus YIL073C, strain SPO22, active compounds read low 1.05 | locus YIL125W, strain kgd1, active compounds read low 1.01 | locus YIR030C, strain dcg1, active compounds read low 1.01 | locus YJL095W, strain BCK1, active compounds read low 1.01 | locus YJL134W, strain LCB3, active compounds read low 1 | locus YJL168C, strain set2, active compounds read low 1.02 | locus YJL187C, strain SWE1 (second series), active compounds read low 1.01 | locus YJR043C, strain POL32, active compounds read low 1.01 | locus YJR075W, strain HOC1, active compounds read low 1.03 | locus YKL009W, strain mrt4, active compounds read low 1.03 | locus YKL068W, active compounds read low 1.01 | locus YKL085W, strain MDH1 (second series), active compounds read low 1.07 | locus YKL085W, strain MDH1, active compounds read low 1.07 | locus YKL190W, strain CNB1, active compounds read low 1.01 | locus YKR001C, strain vps1, active compounds read low 1.01 | locus YLR039C, strain RIC1, active compounds read low 1.02 | locus YLR058C, strain SHM2, active compounds read low 1.01 | locus YLR102C, strain apc9, active compounds read low 1.01 | locus YLR262C, strain YPT6, active compounds read low 1.02 | locus YLR268W, strain sec22, active compounds read low 1 | locus YLR330W, strain CHS5, active compounds read low 1.01 | locus YLR342W, strain FKS1 (second series), active compounds read low 1.04 | locus YLR371W, strain rom2, active compounds read low 1 | locus YLR418C, strain cdc73, active compounds read low 1.01 | locus YML016C, strain PPZ1, active compounds read low 1.01 | locus YML032C, strain rad52, active compounds read low 1.02 | locus YML124C, strain tub3, active compounds read low 1.02 | locus YMR078C, strain ctf18, active compounds read low 1.02 | locus YMR223W, strain ubp8, active compounds read low 1.04 | locus YMR307W, strain GAS1, active compounds read low 1.07 | locus YNL067W, strain RPL9B, active compounds read low 1.01 | locus YNL153C, strain GIM3, active compounds read low 0.997 | locus YNL233W, strain BNI4, active compounds read low 1 | locus YNL250W, strain rad50, active compounds read low 1.04 | locus YNL271C, strain bni1, active compounds read low 1.01 | locus YNL298W, strain CLA4, active compounds read low 1.02 | locus YNL307C, strain MCK1, active compounds read low 1.02 | locus YNL322C, strain KRE1, active compounds read low 1.01 | locus YNR052C, strain pop2, active compounds read low 1.01 | locus YOL006C, strain TOP1, active compounds read low 1.06 | locus YOL147C, strain pex11, active compounds read low 1.01 | locus YOR061W, strain CKA2, active compounds read low 1.01 | locus YOR069W, strain VPS5, active compounds read low 1.01 | locus YOR136W, strain idh2, active compounds read low 1.01 | locus YOR144C, strain elg1, active compounds read low 1.01 | locus YOR184W, strain ser1, active compounds read low 1.02 | locus YOR316C, strain cot1, active compounds read low 1.01 | locus YPR119W, strain clb2, active compounds read low 1.01 | locus YPR141C, strain kar3, active compounds read low 1 | locus YPR163C, strain tif3, active compounds read low 1.01 | locus YPR167C, strain met16, active compounds read low 1.01 | strain wtn01, active compounds read low 1.01
